Where “and” joins values, the source holds several entries; their conditions need not be identical. Identical values can stand only once. Inconclusive results are not listed. A call without a number means that no potency is given here. Calls of active or inactive are those of the source. Unless noted, calls follow the shape of the dose curve; as a rule, active = well fitted curve in the direction sought with a large enough effect; inconclusive = small, poorly fitted or top-dose-only effect, or another doubt; inactive = no such curve, though single readings can be large; an effect the other way counts as inactive or inconclusive.
Legend:
[1] = Identifying Small Molecule Inhibitors of Pancreatic Cancer Stem Cells (A278, Adherent) (AID 1259361);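 also: viability read after 48 h compound exposure; nearly all actives have a fitted effect of over 35% in size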
Outline: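 After a 4 h attachment period, compounds were pinned into wells and cultures held 48 h under standard incubator conditions. Viability was then measured as CellTiter-Glo luminescence following 10 min at room temperature.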

[2] = P-glycoprotein substrates identified in KB-3-1 adenocarcinoma cell line, qHTS therapeutic library screen (AID 1346986); also: nearly all actives have a fitted effect of over 60% in size;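 also: potency is read from the fitted curve at half-maximal effect; potency is for cytotoxicity meaning loss of cell viability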
Outline: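 KB-3-1 parental cells and P-gp-overexpressing KB-8-5-11 (colchicine omitted during assay) plated at 500 cells/well, dosed in dose-response, incubated 72 h at 37 degree C. CellTiter-Glo luminescence read; KB-8-5-11 also tested with tariquidar.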

[3] = NS1 protein of Zika virus - qHTS assay to identify small molecule inhibitors in human HEK 293 cells (AID 1347053); also: nearly all actives have a fitted effect of over 55% in size; also: potency is read from the fitted curve at half-maximal effect
Outline: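 HEK 293; 20 h pre-culture, 37 C/5% CO2; cpd 1 h pre-infection; ZIKV MR766, MOI = 0.5, 24 h, 37 C; TR-FRET NS1 readout (two anti-NS1 Abs); norm. to no-virus vs infected.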

[4] = P-glycoprotein substrates identified in KB-8-5-11 adenocarcinoma cell line, qHTS therapeutic library screen (AID 1346987); also: nearly all actives have a fitted effect of over 65% in size; also: potency is read from the fitted curve at half-maximal effect
Outline: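 KB-8-5-11: colchicine-selected sub-line of KB-3-1 over-expressing P-gp; assay medium lacked colchicine. 72 h drug exposure at 37 degree C, CellTiter-Glo.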

[5] = Identifying Small Molecule Inhibitors of Pancreatic Cancer Stem Cells (Panc1, Adherent) (AID 1259362); conditions: Potency: viability; also: potency is read from the fitted curve at half-maximal effect
Outline: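 Luminescent ATP readout (CellTiter-Glo) quantifies surviving cells after a 48 h drug incubation. Normalization uses DMSO wells as no inhibition and media-only wells as full inhibition; bortezomib served as positive control.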

[6] = Natriuretic polypeptide receptor (hNpr1) antagonism - Pilot counterscreen GloSensor control cell line (AID 1347045; calls by dose curve; also: series mostly up to about 38 µM)
Outline: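 HEK293 cells carrying the GloSensor cGMP sensor (GIP/pGS-40F) were loaded with 2% GloSensor reagent for 2 h, exposed to compounds for 30 min, and then stimulated with 50 uM sodium nitroprusside for 20 min at room temperature.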

[7] = target: Atrial natriuretic peptide receptor 1 (Homo sapiens) (UniProt P16066); assay: Natriuretic polypeptide receptor (hNpr1) antagonism - Pilot screen (AID 1347049; calls by dose curve;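 also: agonist-evoked cGMP luminescence read 20 min after hNppA addition; series mostly up to about 58 µM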)
Atrial natriuretic peptide receptor 1 (Homo sapiens), sequence (P16066 whole entry, looked up): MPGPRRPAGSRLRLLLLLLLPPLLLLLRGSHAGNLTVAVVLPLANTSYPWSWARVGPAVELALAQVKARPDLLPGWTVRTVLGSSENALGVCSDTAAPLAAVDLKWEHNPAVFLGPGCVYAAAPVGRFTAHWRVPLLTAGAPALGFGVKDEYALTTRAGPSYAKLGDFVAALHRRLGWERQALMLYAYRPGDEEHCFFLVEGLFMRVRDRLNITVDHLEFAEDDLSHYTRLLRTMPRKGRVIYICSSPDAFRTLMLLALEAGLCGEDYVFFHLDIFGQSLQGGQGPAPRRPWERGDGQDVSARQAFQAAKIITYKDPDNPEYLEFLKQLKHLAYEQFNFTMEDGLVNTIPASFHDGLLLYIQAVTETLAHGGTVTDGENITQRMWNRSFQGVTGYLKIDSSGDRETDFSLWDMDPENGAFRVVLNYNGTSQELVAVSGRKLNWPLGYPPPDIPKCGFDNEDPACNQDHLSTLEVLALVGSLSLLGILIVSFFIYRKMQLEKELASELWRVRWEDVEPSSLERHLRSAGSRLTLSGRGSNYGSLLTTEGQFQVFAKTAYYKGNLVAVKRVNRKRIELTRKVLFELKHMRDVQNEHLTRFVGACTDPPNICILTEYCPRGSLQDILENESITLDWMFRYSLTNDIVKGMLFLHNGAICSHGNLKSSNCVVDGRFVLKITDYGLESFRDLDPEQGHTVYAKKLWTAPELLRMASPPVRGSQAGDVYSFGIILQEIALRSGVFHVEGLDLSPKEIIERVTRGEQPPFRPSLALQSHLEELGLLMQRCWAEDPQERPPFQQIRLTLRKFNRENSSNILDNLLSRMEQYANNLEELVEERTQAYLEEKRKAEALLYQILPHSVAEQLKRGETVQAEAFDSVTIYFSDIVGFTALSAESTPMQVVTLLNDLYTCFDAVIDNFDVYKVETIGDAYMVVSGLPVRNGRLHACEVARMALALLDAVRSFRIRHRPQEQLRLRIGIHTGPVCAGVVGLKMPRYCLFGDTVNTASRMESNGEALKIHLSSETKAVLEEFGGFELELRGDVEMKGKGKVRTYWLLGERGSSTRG
Outline: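 HEK293 cells co-expressing hNpr1 and the GloSensor pGS-40F cGMP luciferase sensor were preloaded with 2% GloSensor reagent for 2 h. Compounds were added for 30 min at room temperature, then cells were stimulated with 0.1 nM hNppA for 20 min before luminescence readout.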

[8] = target: Atrial natriuretic peptide receptor 2 (Homo sapiens) (UniProt P20594); assay: Natriuretic polypeptide receptor (hNpr2) antagonism - Pilot subtype selectivity assay (AID 1347050; calls by dose curve)
Atrial natriuretic peptide receptor 2 (Homo sapiens), sequence (P20594 whole entry, looked up): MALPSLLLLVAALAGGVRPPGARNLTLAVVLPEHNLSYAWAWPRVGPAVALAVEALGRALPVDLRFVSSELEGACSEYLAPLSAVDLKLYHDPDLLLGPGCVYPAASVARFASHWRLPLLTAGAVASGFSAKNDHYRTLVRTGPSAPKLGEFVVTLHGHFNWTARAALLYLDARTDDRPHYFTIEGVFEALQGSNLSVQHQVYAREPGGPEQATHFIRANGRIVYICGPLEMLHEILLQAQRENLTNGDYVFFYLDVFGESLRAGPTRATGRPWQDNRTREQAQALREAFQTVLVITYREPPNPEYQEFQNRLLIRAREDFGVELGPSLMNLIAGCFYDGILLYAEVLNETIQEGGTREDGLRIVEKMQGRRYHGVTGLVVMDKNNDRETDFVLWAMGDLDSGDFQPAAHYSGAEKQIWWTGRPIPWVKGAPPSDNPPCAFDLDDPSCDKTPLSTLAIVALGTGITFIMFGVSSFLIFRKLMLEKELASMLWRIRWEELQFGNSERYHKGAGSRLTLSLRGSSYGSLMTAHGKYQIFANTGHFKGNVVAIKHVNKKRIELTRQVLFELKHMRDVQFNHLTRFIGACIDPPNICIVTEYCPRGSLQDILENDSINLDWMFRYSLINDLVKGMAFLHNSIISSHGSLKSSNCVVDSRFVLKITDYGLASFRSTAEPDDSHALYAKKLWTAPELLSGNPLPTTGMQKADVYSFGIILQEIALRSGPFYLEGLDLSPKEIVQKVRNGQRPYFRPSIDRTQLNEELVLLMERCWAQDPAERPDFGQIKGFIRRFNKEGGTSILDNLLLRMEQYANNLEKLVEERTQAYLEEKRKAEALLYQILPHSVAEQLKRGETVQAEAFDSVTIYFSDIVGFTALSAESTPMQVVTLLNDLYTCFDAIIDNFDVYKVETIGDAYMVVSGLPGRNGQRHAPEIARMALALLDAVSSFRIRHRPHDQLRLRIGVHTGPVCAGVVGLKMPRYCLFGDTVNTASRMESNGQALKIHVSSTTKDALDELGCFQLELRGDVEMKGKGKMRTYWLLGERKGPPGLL
Outline: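 cGMP-sensor HEK293/hNpr2 cells; 2% GloSensor reagent 2 h RT; compounds 30 min; baseline luminescence read; 1 nM hNppC agonist 20 min RT; final luminescence read by CCD camera. Antagonism = reduced post-agonist signal.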

[9] = target: Tyrosine-protein phosphatase non-receptor type substrate 1 (Homo sapiens) + Leukocyte surface antigen CD47 (Homo sapiens) (UniProt P78324+Q08722); assay: CD47-SIRPalpha protein protein interaction - LANCE assay qHTS validation (AID 1347057; active = well fitted curve in the direction sought with a large enough effect in the signal ratio, with a control signal flat, not every such curve was filed as active; the % refers to the signal ratio; also: series mostly up to about 38 µM)
Tyrosine-protein phosphatase non-receptor type substrate 1 (Homo sapiens) + Leukocyte surface antigen CD47 (Homo sapiens), sequence (P78324 whole entry, looked up): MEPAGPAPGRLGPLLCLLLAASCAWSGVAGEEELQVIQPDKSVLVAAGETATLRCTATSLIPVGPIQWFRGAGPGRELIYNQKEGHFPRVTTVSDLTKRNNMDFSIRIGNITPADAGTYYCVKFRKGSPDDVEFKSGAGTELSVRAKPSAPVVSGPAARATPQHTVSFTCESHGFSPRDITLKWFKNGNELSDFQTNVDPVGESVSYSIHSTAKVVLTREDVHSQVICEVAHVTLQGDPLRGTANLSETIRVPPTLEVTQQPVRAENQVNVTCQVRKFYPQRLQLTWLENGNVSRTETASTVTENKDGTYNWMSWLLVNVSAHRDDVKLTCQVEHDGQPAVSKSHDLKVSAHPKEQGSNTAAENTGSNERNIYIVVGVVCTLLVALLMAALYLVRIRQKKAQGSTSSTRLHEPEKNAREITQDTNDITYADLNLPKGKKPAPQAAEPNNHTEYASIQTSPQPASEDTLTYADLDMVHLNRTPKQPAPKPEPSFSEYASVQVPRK
Tyrosine-protein phosphatase non-receptor type substrate 1 (Homo sapiens) + Leukocyte surface antigen CD47 (Homo sapiens), sequence (Q08722 whole entry, looked up): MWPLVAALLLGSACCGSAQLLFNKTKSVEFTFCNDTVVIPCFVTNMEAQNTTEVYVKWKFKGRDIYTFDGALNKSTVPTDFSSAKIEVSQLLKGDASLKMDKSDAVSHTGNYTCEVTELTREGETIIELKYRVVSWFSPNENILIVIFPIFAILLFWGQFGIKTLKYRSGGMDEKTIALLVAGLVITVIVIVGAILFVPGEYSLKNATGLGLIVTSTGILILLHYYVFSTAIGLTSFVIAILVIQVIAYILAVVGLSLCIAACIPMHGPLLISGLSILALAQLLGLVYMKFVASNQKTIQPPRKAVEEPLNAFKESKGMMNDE
Outline: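 First, His-tagged CD47 and Eu-labelled anti-His antibody met the compound for 30 min; next, site-specifically biotinylated SIRPalpha was added for 30 min; finally streptavidin-APC was added before reading the TR-FRET ratio.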

## CO[C@@H](C(=O)N1Cc2[nH]nc(NC(=O)c3ccc(N4CCN(C)CC4)cc3)c2C1)c1ccccc1
[1]
  IC50 (viability decrease): 0.0935 µM (active)
[2]
  Potency: 1.3 µM (active)
[3]
  Potency: inactive

## Cc1nc(N)sc1-c1ccnc(Nc2ccc(N3CCOCC3)cc2)n1
[1]
  IC50 (viability decrease): 5.9 µM (active)
[2]
  Potency: 1.46 µM (active)
[4]
  Potency: 5.26 µM (active) and 1.16 µM (active)

## CN1CCN(CCOc2cc(OC3CCOCC3)c3c(Nc4c(Cl)ccc5c4OCO5)ncnc3c2)CC1
[1]
  IC50 (viability decrease): 20.9 µM (active)

## CC(C)(C)COc1ccc(-n2cc(C(=O)O)cn2)cc1C#N
[1]
  IC50 (viability decrease): inactive
[4]
  Potency: inactive

## CC(C)(C)c1cc(C(=O)O)c(NC(=O)Nc2ccc3[nH]ncc3c2)s1
[1]
  IC50 (viability decrease): inactive
[2]
  Potency: inactive
[4]
  Potency: inactive
[3]
  Potency: inactive

## Cc1ccc(Nc2cc(-c3cccc(N4C(=O)c5ccccc5C4=O)c3)ncn2)cc1NS(C)(=O)=O
[2]
  Potency: inactive
[4]
  Potency: inactive

## O=C(O)c1ccc(-c2cc3cccnc3c(-c3ccc4nonc4c3)n2)cc1
[1]
  IC50 (viability decrease): inactive

## CC(C)(C)C(=O)Oc1ccc2c(c1)nc(NC(=O)c1cccc([N+](=O)[O-])c1)n2CCCO
[1]
  IC50 (viability decrease): 18.7 µM (active)
[5]
  Potency: inactive
[3]
  Potency: inactive

## N#Cc1ccc(NC(=O)Nc2ccccc2Br)c2n[nH]nc12
[5]
  Potency: inactive
[4]
  Potency: inactive
[3]
  Potency: inactive

## Cc1ccc(F)c(NC(=O)Nc2ccc(-c3cccc4[nH]nc(N)c34)cc2)c1
[1]
  IC50 (viability decrease): 26.4 µM (active)
[4]
  Potency: 23.5 µM (active)
[3]
  Potency: inactive

## CN(C)Cc1ccc(-c2nc3cccc4c3n2CCNC4=O)cc1
[1]
  IC50 (viability decrease): 23.5 µM (active)
[4]
  Potency: inactive

## CC(C)(C(=O)NCC(F)(F)C(F)(F)F)C(=O)N[C@@H]1C(=O)Nc2ccccc2-c2ccccc21
[1]
  IC50 (viability decrease): inactive
[5]
  Potency: inactive
[2]
  Potency: inactive
[4]
  Potency: inactive
[3]
  Potency: inactive

## CN(C)C1CCN(C(=O)c2ccc(NC(=O)Nc3nc(N4CCOCC4)nc(N4CCOCC4)n3)cc2)CC1
[1]
  IC50 (viability decrease): 0.0148 µM (active)
[4]
  Potency: 14.8 µM (active)

## CC(C)[C@H](CO)Nc1nc(Nc2ccc(C(=O)O)c(Cl)c2)c2ncn(C(C)C)c2n1
[1]
  IC50 (viability decrease): inactive
[5]
  Potency: inactive
[2]
  Potency: inactive
[4]
  Potency: inactive

## O=C(CCCCCCC(=O)Nc1ccccc1)NO
[1]
  IC50 (viability decrease): 3.4 µM (active)
[4]
  Potency: 4.61 µM (active) and 3.66 µM (active) and 6.62 µM (active)

## CS(=O)c1ccc(-c2nc(-c3ccc(F)cc3)c(-c3ccncc3)[nH]2)cc1 (stereo not drawn)
[1]
  IC50 (viability decrease): inactive
[2]
  Potency: inactive
[4]
  Potency: inactive

## OC[C@H]1O[C@@H](n2cnc3c2NC=NC[C@@H]3O)C[C@H]1O
[1]
  IC50 (viability decrease): 20.9 µM (active)
[5]
  Potency: inactive
[4]
  Potency: inactive

## O=C(Nc1ccccc1-c1cn2c(CN3CCNCC3)csc2n1)c1cnc2ccccc2n1
[5]
  Potency: inactive
[4]
  Potency: 26.4 µM (active)

## O=C(Nc1c(Cl)cncc1Cl)c1ccc(OC(F)F)c(OCC2CC2)c1
[2]
  Potency: inactive
[4]
  Potency: inactive

## CO[C@H]1C=CC=C(C)C(=O)NC2=CC(=O)C(NCCN(C)C)=C(C[C@@H](C)C[C@H](OC)[C@@H](O)[C@@H](C)C=C(C)[C@@H]1OC(N)=O)C2=O
[1]
  IC50 (viability decrease): 0.0059 µM (active)
[4]
  Potency: 7.43 µM (active)

## COc1ncc(-c2ccc3nccc(-c4ccnnc4)c3c2)cc1NS(=O)(=O)c1ccc(F)cc1F
[1]
  IC50 (viability decrease): 0.118 µM (active)
[4]
  Potency: 2.96 µM (active) and 29.1 nM (active)
[3]
  Potency: 0.0418 µM (active)

## O=C(O)CCC1CCC(c2cc(F)ccc2F)(S(=O)(=O)c2ccc(Cl)cc2)CC1 (stereo not drawn)
[1]
  IC50 (viability decrease): inactive
[5]
  Potency: inactive
[2]
  Potency: inactive
[4]
  Potency: inactive
[3]
  Potency: inactive

## Nc1ncnc2c1ncn2[C@@H]1O[C@@H](CO)[C@H](O)[C@H]1O
[2]
  Potency: inactive

## CC1=C(/C=C/C(C)=C/C=C/C(C)=C/C(=O)Nc2ccc(O)cc2)C(C)(C)CCC1
[1]
  IC50 (viability decrease): 3.32 µM (active)
[5]
  Potency: 23.5 µM (active)
[4]
  Potency: 23.1 µM (active)
[6]
  Potency: inactive
[7]
  outcome: inactive
[8]
  outcome: inactive
[9]
  outcome: inactive

## Clc1ccc(-c2nc3sccn3c2C=NOCc2ccc(Cl)c(Cl)c2)cc1
[1]
  IC50 (viability decrease): inactive
[4]
  Potency: inactive

## CCOc1ccc(Nc2nc(-c3c(C)nc4ccccn34)cs2)cc1
[1]
  IC50 (viability decrease): 0.0264 µM (active)
[3]
  Potency: inactive

## O=C1C(Cl)=C(NCCN2CCOCC2)C(=O)c2ncccc21
[1]
  IC50 (viability decrease): 3.32 µM (active)
[5]
  Potency: 1.66 µM (active)
[4]
  Potency: 20.9 µM (active)
[3]
  Potency: 9.35 µM (active)

## Cc1ccc([C@@H]2O[C@H](CO)[C@@H](O)[C@H](O)[C@@H]2O)cc1Cc1ccc(-c2ccc(F)cc2)s1
[2]
  Potency: inactive
[4]
  Potency: inactive

## COc1cccc([C@@H](C)NCCCc2ccccc2Cl)c1
[2]
  Potency: inactive
[4]
  Potency: inactive

## CCCCCCCCCCCC1=C(O)C(=O)C=C(O)C1=O
[2]
  Potency: inactive
[4]
  Potency: inactive
[3]
  Potency: inactive

## CCOC(=O)C1=C(N)Oc2ccc(Br)cc2C1C(C#N)C(=O)OCC (stereo not drawn)
[2]
  Potency: inactive
[3]
  Potency: inactive

## Nc1nc(F)nc2c1ncn2[C@@H]1O[C@H](COP(=O)(O)O)[C@@H](O)[C@H]1O
[2]
  Potency: inactive
[4]
  Potency: inactive
[3]
  Potency: inactive

## Nc1ncnc2c1ncn2[C@@H]1O[C@H](CO)C[C@@H]1O
[2]
  Potency: inactive
[3]
  Potency: inactive

## CC1(C)Cc2c(sc(NC(=S)NC(=O)c3ccccc3)c2C(=O)O)CO1
[2]
  Potency: inactive
[4]
  Potency: inactive
[3]
  Potency: inactive

Source: PubChem BioAssay (NCATS)
